HTT-AS promoter = activates huntingtin-antisense promoter activity; HEK293 HTT-AS promoter firefly luciferase reporter, 24 h; response scale: percent change from vehicle, -100% = no light; AID 1508624; Potency, µM (titrated, usually from 57.5 µM), for inactives: at the highest dose activity change, positive = activation, actives largely listed as activators; 48,000 tested, 0.24% active; also: potency is read from the fitted curve at half-maximal effect; nearly all actives have a fitted effect of over 55% in size
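HEK293 luciferase promoter-reporter cells (2,500/well) plated 24 h, then compounds added at up to 57.5 uM final for 24 h at 37 °C. Firefly luminescence by Dual-Glo, normalized to vehicle (0%) and zero RLU (-100%).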
FH mod = Identification of activators of human fumarate hydratase by quantitative high-throughput screening; Fumarate hydratase, mitochondrial (Homo sapiens), P07954; FH coupled MDH/diaphorase resazurin fluorescence, 15 min; Potency, µM (series often up to 79.9 µM), inactives show at the highest dose activity change, negative = inhibition, hits mostly inhibitors; 54,000 tested, 0.22% active; AID 1347055, 2019; also: potency is read from the fitted curve at half-maximal effect; % is scaled to controls: 0 for no effect and ±100 for the full control effect; the screen sought activators but most active calls are inhibition curves; nearly all actives have a fitted effect of over 45% in size
S16 viability = cytotoxicity in S16 Pmp22-F2sN Schwann cells. 43,000 tested, 0.48% active. Potency, µM (series often up to 57.5 µM), without a hit: top-dose activity change, negative = cytotoxicity, most hits filed as cytotoxic. S16 Pmp22-F2sN Schwann cells viability, CellTiter-Glo, 24 h; also: potency is read from the fitted curve at half-maximal effect; % is scaled to controls: 0 for no effect and ±100 for the full control effect; nearly all actives have a fitted effect of over 65% in size
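Viability was measured by CellTiter-Glo luminescence (15 min, room temperature). This followed 24 h at 37 °C of compound exposure (23 nL pin transfer) in S16 Pmp22-F2sN Schwann cells, 500-1,000 per well.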
PMP22 txn prim = PMP22 gene transcription modulation; S16 Pmp22-F2sN Schwann cells (luciferase reporters placed in the Pmp22 gene), FLuc/NLuc coincidence luminescence, 24 h; Potency, µM (titrated, usually from 57.5 µM), without a hit: top-dose activity change, negative = inhibition, actives largely listed as inhibitors; 43,000 tested, 2% active; AID 1508649; active = clear falling dose curves in both reporters; inconclusive = both reporters move, but less clearly or upward; inactive = either reporter flat; the % is the NLuc reporter signal; also: potency is read from the fitted curve at half-maximal effect; % is scaled to controls: 0 for no effect and ±100 for the full control effect
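Rat S16 Pmp22-F2sN cells, 500-1,000/well in phenol red-free DMEM + 10% FBS, compound-treated 24 h (37C, 5% CO2). Luminescence: FLuc read, Stop&Glo added, NLuc read.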
pS6 MEF inh = reduces mTORC1 signaling in Tsc2 and p53 null MEF cells; Tsc2-/- p53-/- MEF, phospho-rpS6 immunofluorescence/PI, 24 h; Potency, µM (top dose mostly 38.3 µM), for the others: at the top dose activity change, negative = inhibition, hits mostly inhibitors; 44,000 tested, 0.78% active; AID 493208;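 also: potency is read from the fitted curve at half-maximal effect; plate controls were DMSO for no effect and rapamycin for full effect; nearly all actives have a fitted effect of over 50% in size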
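Cell-based qHTS: Tsc2-/- p53-/- MEF, 24 h cpd, 37 °C; fix/perm, anti-phospho-S6 Alexa-488 + PI; Acumen 488 nm scan; pS6/PI ratio, % positive cells; rapamycin 7.5 nM = inhibition ref; PI count = viability.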
HTT promoter inh = inhibitors of huntingtin promoter activity; HEK293 HTT promoter firefly luciferase reporter, 24 h; 48,000 tested, 0.93% active; Potency, µM (titrated, usually from 57.5 µM), inactives show at the highest dose activity change, negative = inhibition, actives largely listed as inhibitors; also: potency is read from the fitted curve at half-maximal effect; nearly all actives have a fitted effect of over 50% in size
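HEK293 luciferase promoter-reporter cells (2,500/well) plated 24 h, then compounds added at up to 57.5 uM final for 24 h at 37 °C. Firefly luminescence by Dual-Glo, normalized to vehicle (0%) and zero RLU (-100%).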
NLuc sat counter = NanoLuc enzyme inhibition artifact for PMP22 screen. Secreted NLuc enzyme (filtered S16 cell medium), Nano-Glo luminescence. shares compounds with PMP22 txn prim. 690 tested, 4% active. Potency, µM (titrated, usually from 57.5 µM), without a hit: top-dose activity change, negative = inhibition, most hits filed as inhibitors; also: potency is read from the fitted curve at half-maximal effect; % is scaled to controls: 0 for no effect and ±100 for the full control effect
NLuc Km ctr = counter-screen for PMP22 expression modulators: NanoLuc inhibition at Km; shares compounds with PMP22 txn prim; secreted NLuc enzyme, coelenterazine luminescence, Km conditions; Potency, µM (series often up to 57.5 µM), without a hit: at the highest dose activity change, negative = inhibition, actives largely listed as inhibitors; 690 tested, 5% active; AID 1508639; also: potency is read from the fitted curve at half-maximal effect; % is scaled to controls: 0 for no effect and ±100 for the full control effect
FLuc counter = counter-screen for PMP22 expression modulators: firefly luciferase inhibition. shares compounds with PMP22 txn prim. purified P. pyralis FLuc, luminescence, 10 min. Potency, µM (titrated, usually from 57.5 µM), for inactives: at the highest dose activity, negative = inhibition, most hits filed as inhibitors. 690 tested, under 10 active; also: % of control where 0% means no effect
Target sequence (P08659 whole entry, looked up): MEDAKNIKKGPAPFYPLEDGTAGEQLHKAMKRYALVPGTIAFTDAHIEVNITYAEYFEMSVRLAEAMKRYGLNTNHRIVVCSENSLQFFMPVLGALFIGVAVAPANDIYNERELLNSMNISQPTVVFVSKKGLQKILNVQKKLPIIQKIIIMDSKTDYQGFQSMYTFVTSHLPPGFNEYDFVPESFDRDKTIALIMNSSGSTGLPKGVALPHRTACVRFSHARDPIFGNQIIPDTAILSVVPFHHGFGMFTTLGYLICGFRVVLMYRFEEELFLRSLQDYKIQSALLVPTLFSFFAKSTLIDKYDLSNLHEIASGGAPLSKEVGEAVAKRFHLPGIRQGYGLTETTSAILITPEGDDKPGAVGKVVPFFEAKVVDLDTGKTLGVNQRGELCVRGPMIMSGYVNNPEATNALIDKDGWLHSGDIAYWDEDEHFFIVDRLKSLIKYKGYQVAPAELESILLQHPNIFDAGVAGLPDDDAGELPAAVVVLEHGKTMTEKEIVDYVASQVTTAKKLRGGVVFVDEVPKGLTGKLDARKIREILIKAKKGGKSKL
S16 viab conf = S16 Schwann cell cytotoxicity, confirmatory; S16 Schwann cells viability, CellTiter-Glo ATP luminescence, 24 h; Potency, µM (top dose mostly 57.5 µM), for inactives: top-dose activity change, negative = viability loss, hits mostly cytotoxic; 690 tested, 7% active; shares compounds with PMP22 txn prim; also: potency is read from the fitted curve at half-maximal effect; % is scaled to controls: 0 for no effect and ±100 for the full control effect
PMP22 txn cnf = PMP22 transcription modulation, confirmatory; shares compounds with PMP22 txn prim; Potency, µM (titrated, usually from 57.5 µM), inactives show top-dose activity change, negative = inhibition, hits mostly inhibitors; S16 Schwann cells Pmp22-F2sN, dual luciferase, 24 h; AID 1508646; 690 tested, 22% active; active = clear falling dose curves in both reporters; inconclusive = both reporters move, but less clearly or upward; inactive = either reporter flat; the % is the FLuc reporter signal; also: potency is read from the fitted curve at half-maximal effect
PMP22 prot conf = rat PMP22 protein level modulation, confirmatory; shares compounds with PMP22 txn prim; S16 Schwann cells Pmp22-HiBiT, luminescence, 48 h; Potency, µM (top dose mostly 27.9 µM), without a hit: at the highest dose activity change, negative = inhibition, hits mostly inhibitors; 95 tested, under 10 active; AID 1508647
Target sequence (P25094 whole entry, looked up): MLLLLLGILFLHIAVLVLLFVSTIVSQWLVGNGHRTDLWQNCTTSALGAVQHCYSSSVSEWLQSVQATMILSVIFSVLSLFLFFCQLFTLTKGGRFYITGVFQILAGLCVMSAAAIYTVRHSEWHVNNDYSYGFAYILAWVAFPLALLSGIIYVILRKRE
Numbers without * were called inactive; ? = inconclusive; . = no result shown; [ ] = remark or other dose. Compounds with a hit are over-represented: about 3.3% of the library has one in this group of screens. Unless noted, calls follow the shape of the dose curve; as a rule, active = well fitted curve in the direction sought with a large enough effect; inconclusive = small, poorly fitted or top-dose-only effect, or another doubt; inactive = no such curve, though single readings can be large; an effect the other way counts as inactive or inconclusive.

SMILES | HTT-AS promoter | FH mod | S16 viability | PMP22 txn prim | pS6 MEF inh | HTT promoter inh | NLuc sat counter | NLuc Km ctr | FLuc counter | S16 viab conf | PMP22 txn cnf | others
CCCCn1c(=N)n(CCOc2ccccc2OC)c2ccccc21 | -34.6% | -3.8% | ? | 20µM* | 11.7µM* | ? | -9.8% | 0.9% | -10.4% | ? | ?
CCNc1nc(NC(C)(C)C)nc(Oc2ccc(=O)n(-c3ccccc3)n2)n1 | -28.5% | -2.6% | -1.0% | ? | -9.0% | ? | -9.3% | -3.1% | -6.9% | -12.9% | -33.0%
COc1ccc2c(c1)O[C@H](O[C@@H]1O[C@H](CO)[C@@H](O)[C@H](O)[C@H]1O)C(=O)N2 | . | -1.0%[53.3 µM] | . | . | . | . | . | . | . | . | .
Cc1ccc(C)c(N2CCN(CCCNc3ncnc4onc(-c5ccc(Cl)cc5)c34)CC2)c1 | -10.2% | -2.1% | 5.1% | -29.2% | 6.3% | -11.7% | . | . | . | . | .
CCc1cccc(CC)c1-n1c(C=C(C)C)c(C(=O)N2CCNCC2)cc(-c2nc(-c3ccc(C(F)(F)F)cc3)cs2)c1=O | . | -15.0%[53.3 µM] | . | . | . | . | . | . | . | . | .
COc1cc2ccccc2cc1C(=O)Nc1ccc2oc(-c3cccc(Cl)c3Cl)nc2c1 | 3.2% | -9.0% | ? | 4.22µM* | ? | 8.6% | -10.3% | 0.7% | -27.8% | 27.3µM* | 12.2µM*
COc1ccc(OC)c(NC(=O)Cn2cnc3onc(-c4ccc(Cl)cc4)c3c2=O)c1 | -47.1% | 0.5% | -20.8% | 5.15µM* | 23.6% | -46.8% | -6.2% | 3.5% | 8.4% | -17.5% | ?
O=C(NCc1nc2ccccc2n1Cc1ccccc1Cl)c1ccccc1 | -20.0% | -1.1% | -0.8% | -17.9% | -1.9% | ? | . | . | . | . | .
CC(=O)N1CCc2c(sc(NC(=O)CSc3ccccc3)c2-c2nc3ccccc3s2)C1 | -27.9% | -16.4% | ? | 4.01µM* | -19.2% | ? | ? | ? | -4.1% | ? | 13.1µM* | PMP22 prot conf=?
CC(C)CC(=O)O[C@@H]1OC=C(CO[C@@H]2O[C@H](CO[C@@H]3O[C@H](CO)[C@@H](O)[C@H](O)[C@H]3O)[C@@H](O)[C@H](O)[C@H]2O)[C@H]2C[C@H](O)[C@@H](CO)[C@@H]12 | . | 6.2%[20.6 µM] | . | . | . | . | . | . | . | . | .
CCOC(=O)C1CCN(C(=O)CCS(=O)(=O)c2cc3c(cc2Cl)NC(=O)CO3)CC1 | -10.1% | 2.7% | -0.5% | -16.3% | 9.7% | -7.6% | . | . | . | . | .
C=CCc1ccc(O[C@@H]2O[C@H](CO[C@@H]3O[C@H](CO)[C@@H](O)[C@H](O)[C@H]3O)[C@@H](O)[C@H](O)[C@H]2O)c(O)c1 | . | 2.5%[53.3 µM] | . | . | . | . | . | . | . | . | .
Cc1ccc(Cl)cc1N1CCN(CCCNc2ncnc3onc(-c4ccc(Cl)cc4)c23)CC1 | -11.3% | -9.7% | 4.2% | 14.2µM* | -2.4% | ? | -7.3% | 6.9% | -9.3% | 4.7% | ?
Cn1c(=O)c2cc(C(=O)NCCCN3CCN(c4cccc(Cl)c4)CC3)sc2c2ccccc21 | -9.2% | -10.9% | -1.2% | -28.2% | -0.9% | -5.1% | . | . | . | . | .
Cc1ccc(CCNS(=O)(=O)c2ccc3c(c2)CC(C)N3C(=O)C2CCC2)cc1 (centres undefined) | . | . | . | . | -17.7% | . | . | . | . | . | .
Cc1ccc(C)c(N2CCN(CCCNC(=O)c3ccc4nc(C(C)C)oc4c3)CC2)c1 | -29.9% | -1.7% | ? | 11.2µM* | -6.4% | ? | ? | ? | 4.2% | ? | ?
O=C(NCCCN1CCN(c2ccc(F)cc2)CC1)c1ccc2nc(Cc3ccccc3)oc2c1 | -41.6% | -27.3% | -9.9% | 15.8µM* | -3.9% | ? | -17.5% | 3.3% | 0.4% | -12.7% | ?
CCOc1ccccc1NC(=O)CCc1c(C)nc2cc(-c3ccccc3)nn2c1C | -65.8% | -26.4% | 3.0% | -26.3% | -5.4% | ? | . | . | . | . | .
COC(=O)[C@H](c1ccccc1Cl)N1CCC2SC(=O)C=C2C1 (some centres undefined) | . | -0.1% | . | . | . | . | . | . | . | . | .
CC1=CC(=O)CC(C)(CO[C@@H]2O[C@H](CO)[C@@H](O)[C@H](O)[C@H]2O)C1(O)/C=C/C(C)=C/C(=O)O (some centres undefined) | . | -1.6%[53.3 µM] | . | . | . | . | . | . | . | . | .
CCC(C)C(=O)O[C@@H]1[C@@H](O)[C@@H](O[C@H]2O[C@H](CO)[C@@H](O)[C@H](O)[C@H]2O)O[C@H](CO)[C@H]1O (some centres undefined) | . | 3.6%[53.3 µM] | . | . | . | . | . | . | . | . | .
Cc1ccccc1NS(=O)(=O)c1ccc2c(c1)NC(=O)CCS2 | -25.5% | -5.9% | 2.5% | -12.7% | 4.3% | -22.1% | . | . | . | . | .
CCc1ccc(NC(=O)Cn2c(=O)n(-c3ccc(OC)cc3)c(=O)c3ccc(C(=O)NCc4ccc(C)cc4)cc32)cc1 | -1.5% | 8.2% | -7.8% | 12.7µM* | ? | -1.1% | -2.0% | 5.8% | -0.8% | ? | 12.2µM* | PMP22 prot conf=?
CC(=O)c1ccc(NC(=O)COc2ccccc2-c2nc(C)no2)cc1 | 23.5% | 8.8% | 8.4% | 38.5% | -9.7% | -21.3% | . | . | . | . | .
